# Measurements: PubChem BioAssay AID463173 (ICCB-Longwood Screening Facility, Harvard Medical School, 2010)
# Out of some 52,000 compounds screened, about 1,700 (3.3%) were called active. The list comes from a sample in which actives are over-represented; it also holds similar structures and randomly drawn compounds. Values without a mark were called inactive. Cut-off read from the data, not from the text of the source: active = survival mostly below about 52% (no sharp cut-off); inactive = mostly above about 56%.
# System: Wild type
# Assay: S. aureus survival, RN4220 and DeltatarO strains – OD600, teichoic acid synthesis inhibitors, primary screen (AID 463173)
# Details: S. aureus RN4220 wild type/DeltatarO growth, OD600, 18 h, hits give low values, screened at 18.75 µg/mL (by protocol)
row,Structure (SMILES),survival
1,COc1ccc(-c2cn3nc(N4CCCC(C(=O)Nc5ccc(Cl)cc5C)C4)sc3n2)cc1 (centres undefined),77%
2,Cc1ccc(CNC(=O)CSc2n[nH]c(-c3ccc(F)cc3)n2)cc1,124%
3,CCCn1c2ccccc2c2cnn(CC(=O)NCCCOC(C)C)c(=O)c21,-6% (active)
4,Cc1ccc(-n2ncc3c(NCCc4ccccc4)ncnc32)cc1,76%
5,Cc1ccc(NC2=NCC(=O)N2C2CCCC2)cc1C,104%
6,CN1CCN(c2ncc3c(n2)CCN(Cc2ccccc2Cl)C3)CC1,71%
7,CCc1cccc(C)c1NC(=O)CN1CCN(Cc2ccccc2Cl)S1(=O)=O,134%
8,CCOC(=O)Cn1c(=O)sc2ccccc21,116%
9,CC1CCc2c(sc3ncnc(NCCOCCO)c23)C1 (centres undefined),106%
10,CC(=O)c1cccc(NC(=O)CCn2nc(C)c(S(=O)(=O)N3CCCCC3)c2C)c1,159%
11,N#Cc1ccccc1NC(=O)C(=O)NCC(c1cccnc1)N1CCN(c2ccccc2)CC1 (centres undefined),99%
12,CCCCNC(=O)c1sc2ncccc2c1-n1cccc1,47%
13,Cc1cccc(CNC(=O)c2ccc(N3Cc4ccccc4Oc4ncccc43)s2)c1,69%
14,Cc1ccc2[nH]c3c(=O)n(CC(=O)N(CCN(C)C)Cc4ccccc4)ncc3c2c1,99%
15,CC1CCc2c(sc3nnn(Cc4ccccc4Cl)c(=O)c23)C1 (centres undefined),16%
16,Cc1ccc(Nc2c(-c3ccc(C)o3)nc3cccc(C)n23)cc1,21% (active)
17,COc1ccc(C(=O)c2cn(CC(=O)Nc3cc(C)ccc3C)c3nc(C)ccc3c2=O)cc1,146%
18,Oc1cccc(-c2nc(-c3cccs3)c(-c3cccs3)[nH]2)c1,3% (active)
19,Cc1ccc(NC(=O)CCn2nc(-c3ccccc3)c3ccccc3c2=O)c(C)c1,75%
20,COC(=O)c1sc(-c2ccccc2)cc1NC(=O)c1cccc(F)c1,87%
21,Cc1cc(-c2ccccc2)n2nc(-c3cccc(Br)c3)cc2n1,55%
22,COC(=O)c1ccc2c(c1)N(CC(=O)Nc1cccc(C(F)(F)F)c1)C(=O)c1ccccc1S2,77%
23,CC1CCN(C(=O)Cn2c(SCC(=O)NC(C)(C)C)nc3ccccc32)CC1,102%
24,COc1ccccc1NC(=O)C1=C(C)Nc2nc(SCc3ccccc3)nn2C1c1ccncc1 (centres undefined),83%

row,Structure (SMILES),survival
1,CCCc1ccc(OC(C)c2nc(-c3ccc(-n4cccc4)cc3)no2)cc1 (centres undefined),56%
2,Cc1ccc(-n2ncc3c(N(CC(C)C)CC(C)C)ncnc32)c(C)c1,71%
3,Cc1c(Cl)cccc1NC(=O)CC(c1cccs1)N1Cc2ccccc2C1=O (centres undefined),0% (active)
4,CCOc1ccc(Nc2c(S(=O)(=O)c3ccc(Cl)cc3)cnc3ccc(OC)cc23)cc1,88%
5,CC(C)Cn1c(=O)c2ccccc2n2c(CCC(=O)NCc3ccc(Cl)cc3)nnc12,92%
6,COc1cccc(C2CC(=O)Nc3c2c(=O)n(C)c2nc4ccccc4n32)c1OC (centres undefined),67%
7,Cc1ccc2oc(=O)n(CCNC(=O)Nc3ccccc3Cl)c2c1,90%
8,CCC(=O)C1=C(c2ccccc2)N(C(=O)CC)n2c(nnc2-c2ccccc2)S1,-6% (active)
9,COc1ccc(-c2cc(C(F)(F)F)nc(SCC(=O)NCCc3ccccc3)n2)cc1,140%
10,Cc1cccc(-c2nc(CSCC(=O)N3CCN(c4ccccc4)CC3)c(C)o2)c1,18% (active)
11,Cc1ccc(C(C)C)c(OCCCn2c(=O)oc3ccc(C)cc32)c1,-10% (active)
12,Cc1ccc(-c2nn(-c3ccccc3)c3c2cnc2ccccc23)cc1C,68%
13,N#C/C(=C\c1ccccc1)C(=O)Nc1sc2c(c1C(N)=O)CCC2,75%
14,CCOC(=O)c1c(NC(=O)CS(=O)(=O)c2ccc(C)cc2)sc2c1CCC(C)C2 (centres undefined),73%
15,Cc1ccc(Nc2c(-c3ccccc3O)nc3cc(C)ccn23)cc1,73%
16,Cc1ccc(C)c(CN2C(=O)C(O)(c3c[nH]c4ccccc34)c3ccccc32)c1 (centres undefined),116%
17,Cc1ccc(Sc2c(C)nn(C(=O)c3ccc(Br)cc3)c2C)cc1,13% (active)
18,CCC(=O)N1CCc2cc(Br)cc(S(=O)(=O)N3CCC(C(=O)Nc4ccccc4F)CC3)c21,80%
19,COc1cc(O)ccc1-c1nc2cc(C)ccn2c1Nc1ccccc1C,73%
20,CCOC(=O)c1c(C)oc2ncnc(N3CCN(c4ccccc4)CC3)c12,68%
21,CCOc1ccc(-c2cc(NC(=O)Nc3ccccc3C(F)(F)F)c(C(=O)OC)s2)cc1,72%
22,COc1ccc2c(c1)c(CC(=O)Nc1ccc(C(C)=O)cc1)c(C)n2C(=O)c1ccc(Cl)cc1,71%
23,Cc1nc2nc(SCC(=O)NCCc3ccc(Cl)cc3)nn2c(C)c1Cc1ccccc1Cl,80%
24,COc1ccc(C(CC(=O)Nc2ccc(C(C)=O)cc2)N2Cc3ccccc3C2=O)cc1 (centres undefined),88%

row,Structure (SMILES),survival
1,COC(=O)c1scc(-c2ccc(C)cc2)c1S(=O)(=O)Nc1ccc(F)cc1F,72%
2,COc1cc(NC(=O)N2CCC(CN3CCc4ccccc4C3)CC2)cc(OC)c1,81%
3,Cc1nn(-c2ccccc2)c(-n2cccc2)c1C(=O)NCc1ccccc1Cl,1% (active)
4,O=C(NCc1ccco1)c1ccc(Cn2c(SCc3ccccc3F)nc3cccnc32)cc1,74%
5,CCCN1CCN(CC2=C(C(=O)OCC)C(c3ccc(OC(C)C)cc3)NC(=O)N2)CC1 (centres undefined),72%
6,Cc1c(Cl)cccc1NC(=O)CSc1nc(=O)n(Cc2ccco2)c2c1CCC2,120%
7,Fc1ccc(C(c2nnnn2C2CCCC2)N2CCc3ccccc32)cc1 (centres undefined),122%
8,COc1ccc2c(c1)c1c(c(=O)n(Cc3ccccc3)c(=O)n1CC(=O)Nc1ccccc1F)n2C,129%
9,COc1ccccc1C1Nc2ccccc2-n2c(-c3ccccc3)c3c(=O)n(C)c(=O)n(C)c3c21 (centres undefined),65%
10,CCOCCc1nn2c(=O)cc(COC(=O)c3ccc(NC(=O)c4ccc(F)cc4)cc3)nc2s1,0% (active)
11,Cc1cccc(NC(=O)CN2C(=O)COc3ccc(S(=O)(=O)Nc4ccccc4)cc32)c1C,123%
12,Cc1ccc(N2CCN(C(=O)c3c(C)oc4nc(C)nc(N5CCCC5)c34)CC2)c(C)c1,81%
13,COc1ccc(N2CC(NC(=O)c3ccco3)CC2=O)cc1OC (centres undefined),68%
14,Cc1ccc(N2C(=O)CSC23C(=O)N(CC(=O)Nc2ccc(C(C)C)cc2)c2ccccc23)cc1C (centres undefined),80%
15,COc1cccc(NC(=O)C2CCN(S(=O)(=O)c3ccc4[nH]c5c(c4c3)CCCCC5)CC2)c1,84%
16,COc1ccccc1-n1nc(-c2ccccc2)c2cnc3c(F)cc(F)cc3c21,119%
17,Cc1ccc(C)c(N2CCN(CCCNC(=O)Nc3ccc(Cl)cc3)CC2)c1,-6% (active)
18,COc1ccc(C(=O)NCCn2cc(SCC(=O)Nc3ccccc3)c3ccccc32)cc1OC,65%
19,COc1ccc(-c2noc(CN(C(=O)C(C)Oc3ccc(C)cc3)C(C)C)n2)cc1 (centres undefined),77%
20,CCOC(=O)c1c(C)[nH]c(C)c1S(=O)(=O)N1CCC(C(=O)Nc2ccc(OCC)cc2)CC1,-3% (active)
21,CCCCOc1ccc(CNC(=O)c2cc3n(n2)CCCN(Cc2ccc(C)cc2)C3=O)cc1,63%
22,Cc1cccc(OCC(=O)N2CCC(c3nc4ccccc4o3)CC2)c1C,72%
23,CCOc1ccc(NC(=O)CC2C(=O)N(c3ccccc3)C(=O)N2C2CCCCC2)cc1 (centres undefined),69%
24,Cc1cccn2c(=O)c3cc(C(=O)Nc4ccc(Cl)c(Cl)c4)sc3nc12,71%

row,Structure (SMILES),survival
1,N#C/C(=C\c1ccc(-c2ccccc2C(=O)O)o1)c1nc2ccccc2[nH]1,84%
2,COc1ccc(CNS(=O)(=O)c2ccc(C(=O)N(C)C)s2)cc1,87%
3,CCc1ccc(-c2nc(CN3CCCC(C(=O)N4CCN(c5cc(Cl)ccc5C)CC4)C3)c(C)o2)cc1 (centres undefined),84%
4,CCc1ccc(NC(=O)c2ccc3c(c2)nnn3CC)cc1,-6% (active)
5,COc1cccc(NC(=O)c2nnn(Cc3cccc(C(F)(F)F)c3)c2N)c1,87%
6,O=C(Nc1ccc2nn(-c3ccccc3)nc2c1)c1cc2ccccc2o1,80%
7,C/C(=N\Nc1nc2sc3c(c2c2ncnn12)CC(C)(C)OC3)C(=O)O,102%
8,CC(C)CS(=O)(=O)c1oc(-c2ccc(F)cc2)nc1S(=O)(=O)c1ccccc1,3% (active)
9,O=C(CSc1nnc(-c2ccccc2)c(-c2ccccc2)n1)Nc1ccccc1Cl,70%
10,CCc1ccccc1NC(=O)c1cc(S(=O)(=O)N2CCC(C)CC2)cn1C,22%
11,C=Cc1ccc(Cn2c(C(=O)O)c(CNCc3ccc(F)cc3)c3ccc(C)cc32)cc1,68%
12,CCOC(=O)c1c(C)oc2nc(C)nc(Nc3ccc(CC)cc3)c12,115%
13,CCn1c2ccccc2c2cc(NC(=O)COc3cccc(C)c3)ccc21,34%
14,CN(CCO)Cc1ccc2c(c1)OCO2,121%
15,O=C(CCc1nc2cccnc2n1Cc1cccs1)Nc1cccc(C(F)(F)F)c1,79%
16,COC(=O)c1c(NC(=O)c2cc3nc(-c4ccc(Br)cc4)cc(C(F)(F)F)n3n2)sc2c1CCCC2,82%
17,CCc1cccc(C)c1NC(=O)c1cc(C)nc2c1c(C)nn2-c1cccc(Cl)c1C,78%
18,O=C(CSCc1ccccc1Cl)N/N=C/c1ccc(O)cc1O,122%
19,Cc1ccc(-c2cnc(NCc3ccc(C(C)C)cc3)n2C)cc1,-13% (active)
20,CC(NC(=O)C(=O)Nc1c2c(nn1-c1ccc(F)cc1)CSC2)c1ccccc1 (centres undefined),-4% (active)
21,COc1cccc(C2C(C(=O)Nc3ccccc3)=C(C)Nc3nc(-c4ccccc4)nn32)c1 (centres undefined),76%
22,Cc1ccc(S(=O)(=O)c2nc(-c3ccco3)oc2SC(C)C)cc1,49%
